Source: PubChem BioAssay AID588689 (Southern Research Specialized Biocontainment Screening …, 2011)
Out of some 340,000 compounds screened, about 1,000 (0.29%) were called active. Cut-off read from the data, not from the text of the source: inconclusive = inhibition above about 29% without an active follow-up result; inactive = below that. Not all results are given here. Measured potencies and affinities stand elsewhere.

Molecular target: Genome polyprotein (Dengue virus type 2 (strain 16681-PDK53)) (UniProt P29991)
Experiment: Dengue-2 NS5 methyltransferase inhibitors, primary screen, biochemical, confirmation dose response (AID 588689)
Conditions: Dengue-2 NS5 methyltransferase capping enzyme assay, at 25 µM, stronger effect = higher value
[1] = measured here: pilot screen replicate inhibition

Row | SMILES | inhibition | inhibition [1] [%]
1 | CC(C)CCNC(=O)c1ccc(-n2cnc3cccnc32)cc1 | -2.72% (inactive) | –
2 | COc1ccc2cc(CCNC(=O)CCc3ccccc3)c(=O)[nH]c2c1 | 0.89% (inactive) | –
3 | O=C(Nc1ncn[nH]1)c1ccc(S(=O)(=O)N2CCOCC2)cc1 | -3.52% (inactive) | –
4 | COC(=O)c1ccc(C(C2C(=O)CC(C)(C)CC2=O)C2C(=O)CC(C)(C)CC2=O)cc1 | -3.89% (inactive) | –
5 | COC(=O)COc1ccc(NC(=O)C(c2ccccc2)c2ccccc2)cc1 | -6.79% (inactive) | –
6 | CC1(C)CC(=O)C(C(c2ccc(F)cc2)C2C(=O)CC(C)(C)CC2=O)C(=O)C1 | -0.73% (inactive) | –
7 | COc1ccc(C2=CC(=O)CC(C)(C)C2)cc1 | 2.79% (inactive) | –
8 | COc1cccc(C(C2C(=O)CC(C)(C)CC2=O)C2C(=O)CC(C)(C)CC2=O)c1 | 23.1% (inactive) | –
9 | CC1(C)CC(=O)C(C(c2cccnc2)C2C(=O)CC(C)(C)CC2=O)C(=O)C1 | 12.3% (inactive) | -0.765
10 | CC(=O)N(C)N(C)c1cc(C)nc(N)n1 | 0.78% (inactive) | –
11 | Nn1cnnc1N/N=C/c1ccc(F)cc1 | 0.39% (inactive) | –
12 | COc1ccc(CNc2ccc(S(N)(=O)=O)cc2)c(OC)c1OC | -2.41% (inactive) | –
13 | CCOc1ccc(NC(=O)N2CCCC2C(=O)NCC2CCCO2)cc1 (stereo not given) | -7.19% (inactive) | –
14 | O=C1CCCc2oc3c(c21)CCCC3 | 0.9% (inactive) | –
15 | COCCN1C(=O)C(=O)/C(=C(/O)c2ccc3c(c2)OCCO3)C1c1ccc(C(=O)OC)cc1 (stereo not given) | 0.56% (inactive) | –
16 | COc1ccc(-c2csc(NC(=O)CSc3nc(C)cs3)n2)cc1 | -6.77% (inactive) | –
17 | COc1ccc(-c2csc(NC(=O)CSc3n[nH]c(C)n3)n2)cc1 | -3.23% (inactive) | –
18 | COc1ccccc1C(C)NCC(=O)NCc1ccc(C)cc1 (stereo not given) | -3.92% (inactive) | –
19 | Cc1nnc(SCC(=O)Nc2nnc(SCc3cccc(Br)c3)s2)s1 | 0.64% (inactive) | –
20 | CCCc1nc(SCC(=O)Nc2nc3c(s2)CCCC3)c2ccccc2n1 | 2.76% (inactive) | –
21 | O=C1c2cccc([N+](=O)[O-])c2C(=O)N1c1ccccc1 | 0% (inactive) | –
22 | CN1C/C(=C/c2ccccc2[N+](=O)[O-])C(=O)/C(=C\c2ccccc2[N+](=O)[O-])C1 | 1.54% (inactive) | –

Row | SMILES | inhibition | inhibition [1] [%]
23 | CCOc1ccc(C(=O)N/N=C/c2ccccc2[N+](=O)[O-])cc1 | -7.26% (inactive) | –
24 | CCOc1ccc(N2C(=O)C(=O)/C(=C(/O)c3ccccc3)C2c2ccccc2[N+](=O)[O-])cc1 (stereo not given) | 13.8% (inactive) | –
25 | COc1ccc(N2C(=O)CSC2c2ccccc2[N+](=O)[O-])cc1 (stereo not given) | 0.75% (inactive) | –
26 | COc1cc(/C=C2/C(=O)NN(c3ccc(C)c(Cl)c3)C2=O)cc([N+](=O)[O-])c1O | 69.8% (inactive) | –
27 | O=C1NN(c2ccccc2)C(=O)/C1=C\c1ccc2c(c1)OCO2 | 15.1% (inactive) | –
28 | COc1ccc(C(=Cc2ccccc2[N+](=O)[O-])C(=O)O)cc1 | -6.2% (inactive) | –
29 | CCc1noc(C)c1C(=O)NCCc1ccc(OC)c(OC)c1 | -2.74% (inactive) | –
30 | CCOC(=O)C1C(C)=C(Nc2ccc(OC)cc2)C(=O)N1c1ccc(OC)cc1 (stereo not given) | -2.18% (inactive) | –
31 | O=C(Cn1cc([N+](=O)[O-])cn1)NCc1ccccc1Cl | -6.16% (inactive) | –
32 | Cc1c(C2(O)CCCCC2)[nH]c2ccc(C#N)cc12 | 1.37% (inactive) | –
33 | O=C(O)/C=C\c1cc2c(cc1[N+](=O)[O-])OCO2 | 4.71% (inactive) | –
34 | O=C1NC(=S)N/C1=C/c1cc2c(cc1[N+](=O)[O-])OCO2 | 6.53% (inactive) | –
35 | O=C1NC(=O)C(=Cc2ccccc2[N+](=O)[O-])S1 | 13.1% (inactive) | –
36 | CC1(C)OC(C)(C)/C(=C\c2ccccc2[N+](=O)[O-])C1=O | -3.9% (inactive) | –
37 | CCOC(=O)N1CCC(NC(=O)CSCc2nc(-c3ccccc3Cl)oc2C)CC1 | -1.81% (inactive) | –
38 | CCc1ccc(C)[n+](CC(=O)c2cccs2)c1 | -10.5% (inactive) | –
39 | O=C(c1cccnc1)N1CCN(S(=O)(=O)c2cccc(Cl)c2)CC1 | 2.63% (inactive) | –
40 | Cc1cccc(CCNS(=O)(=O)c2ccc3c(c2)NC(=O)CS3)c1 | -3.63% (inactive) | –
41 | CSCCC(NC(N)=O)C(=O)Nc1ccc2ccccc2c1 (stereo not given) | 3.12% (inactive) | –
42 | NC(=O)c1ccc(NC(=O)CNc2cc(S(=O)(=O)N3CCOCC3)ccc2N2CCCC2)cc1 | -2.57% (inactive) | –
43 | CCN(CC)C(=O)c1ccccc1NC(=O)CN1C(=O)c2ccccc2S1(=O)=O | -2.2% (inactive) | –
44 | CC(=O)NNC(=O)CN1C(=O)/C(=C/c2ccccc2)SC1=S | -2.32% (inactive) | –

Row | SMILES | inhibition | inhibition [1] [%]
45 | COc1cccc(/C=C2/SC(=S)N(CC(=O)NNC(=O)c3ccccc3OC)C2=O)c1 | 4.13% (inactive) | –
46 | O=C(O)CN1C(=O)/C(=C\c2cccc(OC(=O)c3ccco3)c2)SC1=S | 2.44% (inactive) | –
47 | O=C(O)COc1cccc(/C=C2/SC(=S)N(Cc3ccccc3)C2=O)c1 | 13.1% (inactive) | –
48 | COc1cccc(/C=C2/SC(=S)N(CC(=O)NNC(=O)c3ccccc3O)C2=O)c1 | 2.67% (inactive) | –
49 | CN1C(=O)/C(=C\c2cccc(OCc3ccccc3)c2)SC1=S | 5.28% (inactive) | –
50 | O=C(CN1C(=O)/C(=C/c2cccc(Cl)c2)SC1=S)NC1C=CS(=O)(=O)C1 (stereo not given) | -2.72% (inactive) | –
51 | O=C1/C(=C\c2cccc(O)c2)SC(=S)N1Cc1ccccc1 | -14.8% (inactive) | –
52 | COc1ccccc1CC(=O)OCC(=O)N1CCN(c2ccc(F)cc2)CC1 | -10.1% (inactive) | –
53 | Cc1[nH]c(C)c(S(=O)(=O)N2CCN(c3cccc(Cl)c3)CC2)c1C(=O)N1CCCCC1 | -6.81% (inactive) | –
54 | CC(C)CCN(C(=O)C1CCCC1)c1c(N)n(Cc2ccccc2)c(=O)[nH]c1=O | 0.73% (inactive) | –
55 | COCCn1c(C)cc(C(=O)CSc2nnnn2C2CCCC2)c1C | -0.76% (inactive) | –
56 | CCOP(=O)(OCC)c1nc(/C=C/c2ccccc2)oc1NCc1ccc(OC)cc1 | -2.05% (inactive) | –
57 | O=S(=O)(Cc1ccccc1)Nc1ccccc1 | 1.96% (inactive) | -2.12
58 | Cc1ccc(NS(=O)(=O)Cc2ccccc2)nc1 | -2.96% (inactive) | –
59 | CNC(=O)NC(=S)NC(=O)c1ccccc1Cl | 2.96% (inactive) | –
60 | Cc1ccc2c(c1)c(C1=NC(=S)NC1=O)c(O)n2C | -5.15% (inactive) | –
61 | COc1cc2c3c(c1)c(C1=NC(=S)NC1=O)c(O)n3C(C)(C)C=C2C | 5.22% (inactive) | –
62 | CC1(C)O[C@@H]2[C@H](O1)[C@@H](CO)O[C@H]2n1cc(Br)c(=O)[nH]c1=O | -17.6% (inactive) | –
63 | NCCCC[C@@H]1NC(=O)c2cc([N+](=O)[O-])cc(F)c2NCCCC[C@@H](C(N)=O)NC(=O)CNC1=O | -4.1% (inactive) | –
64 | O=C(NCc1ccco1)c1nnc(Cc2ccc(F)cc2)o1 | 2.07% (inactive) | –
65 | N#Cc1c(-c2ccc(Cl)cc2)cc(-c2ccccc2)nc1SCC(=O)O | 1.16% (inactive) | –
66 | COc1ccc(-c2cc(-c3ccccc3)c(C#N)c(SCC(=O)O)n2)cc1 | 14% (inactive) | –

Row | SMILES | inhibition | inhibition [1] [%]
67 | O=C(O)c1cccc2c1/C(=N/Nc1ccc([N+](=O)[O-])cc1[N+](=O)[O-])c1ccccc1-2 | 20.5% (inactive) | –
68 | Cc1cccc(CS(=O)(=O)c2ncc(Cl)c(C(=O)NCc3ccccc3)n2)c1 | -74.2% (inactive) | –
69 | Cc1nnc(NC(=O)c2nc(S(=O)(=O)Cc3ccccc3)ncc2Cl)s1 | 19.6% (inactive) | –
70 | CSc1ncc(Cl)c(C(=O)Nc2nnc(SC)s2)n1 | 5.42% (inactive) | –
71 | Cc1ccc(NC(=O)c2nc(S(=O)(=O)Cc3ccccc3)ncc2Cl)cc1 | -43.4% (inactive) | –
72 | CC(=O)Nc1ccc(NC(=O)c2nc(S(=O)(=O)Cc3ccccc3)ncc2Cl)cc1 | -50.4% (inactive) | –
73 | Cc1nnc(NC(=O)c2nc(S(=O)(=O)Cc3ccccc3C)ncc2Cl)s1 | 27.3% (inactive) | –
74 | COC(=O)c1ccc(NC(=O)c2nc(S(=O)(=O)Cc3cccc(C)c3)ncc2Cl)cc1 | -59.7% (inactive) | –
75 | Cc1ccccc1CS(=O)(=O)c1ncc(Cl)c(C(=O)Nc2ccc(F)cc2)n1 | -55.8% (inactive) | –
76 | O=C(c1cc(-c2ccc(Br)cc2)nc2ccccc12)N1CCC1 | -2.19% (inactive) | –
77 | COc1ccccc1N1CCN(C(=O)c2oc3c(c2C)C(=O)CC(C)(C)C3)CC1 | 4.65% (inactive) | –
78 | O=C(N/N=C/C(Cl)=C\c1ccccc1)c1cnccn1 | -6.4% (inactive) | –
79 | C=CC[C@H](CC(=O)N[C@H](CO)Cc1ccccc1)C(=O)N[C@@H](COC(=O)[C@H](CC=C)CC(=O)OC(C)(C)C)Cc1c[nH]c2ccccc12 | -0.83% (inactive) | –
80 | COc1ccc(/C=C2/SC(=O)N(CCC(=O)Nc3ccc(S(=O)(=O)Nc4nccs4)cc3)C2=O)cc1 | -5.09% (inactive) | –
81 | O=C(/C(=C(/[O-])c1ccccc1)[n+]1ccccc1)c1ccc([N+](=O)[O-])cc1 | 3.25% (inactive) | –
82 | CCCc1ncc(CN2CCCCC2C(=O)Nc2ccc(Oc3ccccc3)nc2)cn1 (stereo not given) | -5.15% (inactive) | –
83 | CCCCn1c(N)c(N(C)C(=O)c2cn(-c3ccccc3)nc2-c2ccccc2)c(=O)[nH]c1=O | -2.61% (inactive) | –
84 | NS(=O)(=O)c1ccc2nc(NC(=O)Nc3ccc(F)cc3)sc2c1 | -9.52% (inactive) | –
85 | O=C(Nc1ccc(Cl)c(S(=O)(=O)N2CCOCC2)c1)c1cccs1 | -1.55% (inactive) | –
86 | CC(=O)Nc1ccc(NC(=O)c2nc(S(=O)(=O)Cc3cccc(C)c3)ncc2Cl)cc1 | -42.6% (inactive) | –
87 | Cc1cccc(CS(=O)(=O)c2ncc(Cl)c(C(=O)Nc3c(C)cccc3C)n2)c1 | -57.4% (inactive) | –
88 | O=C(Nc1ncccc1O)c1ccc2c(c1)OCO2 | 0.74% (inactive) | –
